Experimental data taken from PubChem BioAssay (Tox21).
Results filed as inconclusive are left out. A call without a number means that no potency is given here. Activity calls are given as the source filed them. Calls come from the whole dose curve; as a rule, active = well fitted inhibition curve with a large enough effect in the signal ratio in the repeat runs (not every such curve was filed as active); inconclusive = weak or mixed curves; inactive = flat fitted curve, though single readings scatter; the % refers to the signal ratio.

biological target: Progesterone receptor (Homo sapiens) (UniProt P06401); test: qHTS assay to identify small molecule antagonists of the progesterone receptor (PR) signaling pathway (AID 1346795); details: PR-UAS-bla HEK293T, beta-lactamase FRET ratio, 16 h; series mostly up to 92.4 µM
Sequence (P06401 whole entry, looked up): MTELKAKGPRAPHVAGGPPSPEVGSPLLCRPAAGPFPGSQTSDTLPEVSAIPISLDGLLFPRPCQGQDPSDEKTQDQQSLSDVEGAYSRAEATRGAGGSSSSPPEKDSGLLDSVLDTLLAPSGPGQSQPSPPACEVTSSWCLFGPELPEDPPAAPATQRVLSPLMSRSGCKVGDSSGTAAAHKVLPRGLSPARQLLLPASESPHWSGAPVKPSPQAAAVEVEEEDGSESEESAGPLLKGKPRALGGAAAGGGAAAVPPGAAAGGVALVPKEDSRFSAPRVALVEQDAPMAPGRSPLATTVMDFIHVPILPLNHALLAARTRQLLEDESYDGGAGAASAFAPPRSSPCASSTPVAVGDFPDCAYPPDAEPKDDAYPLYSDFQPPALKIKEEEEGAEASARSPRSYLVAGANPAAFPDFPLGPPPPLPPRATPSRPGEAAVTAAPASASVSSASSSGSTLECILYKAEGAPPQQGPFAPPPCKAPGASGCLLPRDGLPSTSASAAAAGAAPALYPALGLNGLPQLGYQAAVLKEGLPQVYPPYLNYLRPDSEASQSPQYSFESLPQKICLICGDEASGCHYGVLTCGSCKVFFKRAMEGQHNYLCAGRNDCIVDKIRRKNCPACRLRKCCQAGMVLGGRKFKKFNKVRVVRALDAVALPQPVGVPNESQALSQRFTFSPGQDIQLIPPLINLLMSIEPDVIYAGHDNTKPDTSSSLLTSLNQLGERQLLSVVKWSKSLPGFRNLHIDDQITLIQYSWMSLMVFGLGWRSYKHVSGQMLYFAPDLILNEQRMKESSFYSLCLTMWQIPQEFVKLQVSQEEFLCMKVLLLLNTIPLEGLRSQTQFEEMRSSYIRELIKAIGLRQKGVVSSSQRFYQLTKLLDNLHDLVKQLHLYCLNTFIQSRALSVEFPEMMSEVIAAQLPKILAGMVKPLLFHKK
From the text: National Center for Advancing Translational Sciences [NCATS]
NIH Chemical Genomics Center [NCGC]
U.S. Environmental Protection Agency [EPA]
National Institutes of Environmental Health Sciences [NIEHS]
National Toxicology Program [NTP]
U.S. Food and Drug Administration [FDA]
Progesterone receptor (PR), a nuclear hormone receptor, plays an important role in development, metabolic homeostasis and reproduction. […] Endocrine disrupting chemicals (EDCs) and their interactions with steroid hormone receptors like PR causes disruption of normal endocrine function. To identify the compounds that inhibit PR signaling, a PR-UAS-bla GripTite cell line i.e. PR-UAS-bla HEK293T (Invitrogen, Carlsbad, CA, USA) containing a beta-lactamase reporter gene under the control of an Upstream Activator Sequence (UAS) was used to screen Tox21 10K compound library.
Tox21 Assay Protocol Summary:
PR-UAS-bla HEK293T cells were dispensed at 3,000 cells/4 uL of assay medium containing 2% charcoal stripped FBS per well into black wall/clear-bottom 1536-well plates using a Multidrop Combi (ThermoFisher Scientific, Waltham, MA) dispenser. After the assay plates were incubated at a 37C and 5% CO2 for 6 hr, 23 nL of compounds dissolved in DMSO, positive controls or DMSO only was transferred to the assay plate by a Pintool station (Kalypsys, San Diego, CA), followed by addition of 1 uL (1nM as final concentration) of Promegestone (R5020) in assay medium using a BioRAPTR FRD (Flying Reagent Dispenser, Aurora Discovery, San Diego, CA). The plates were incubated at 37C and 5% CO2 for 16 hr. Then 1 uL of LiveBLAzer B/G FRET substrate was added using a FRD. After the plates were incubated at room temperature for 2 hours, fluorescence intensity was measured by an Envision plate reader (PerkinElmer, Shelton, CT).
Potency is the fitted concentration of half-maximal effect.

Row | Compound | Potency | activity change, negative = inhibition
1 | O=C1c2ccccc2S(=O)(=O)N1CCCCN1CCN(c2ncccn2)CC1 | inactive | 
2 | CCOC(=O)c1cccnc1 | inactive | 
3 | NS(=O)(=O)c1ccc(N2CCCCS2(=O)=O)cc1 | inactive | 
4 | CCOC(=O)C1=C[C@]2(CC)CCCN3CCc4c(n1c1ccccc41)[C@@H]32 | 23.7 µM (active) | 
5 | Cc1ncc(CO)c(C=O)c1O | inactive | 
6 | Cc1[nH]c(C)c(Cl)c(=O)c1Cl |  | 4.44% [at 18.9 µM] (inactive)
7 | Cc1ccccc1S(=O)(=O)O | inactive | 
8 | O=P(O)(OCc1ccccc1)OCc1ccccc1 | inactive | 
9 | CC(C)(O)c1ccc(CNC(=O)c2cccnc2Oc2ccc(F)cc2)cc1 | inactive | 
10 | NCCCN1CCOCC1 | inactive | 
11 | C[C@@H](c1ncncc1F)C(O)(Cn1cncn1)c1ccc(F)cc1F (stereo not given in full) | inactive | 
12 | COc1cccc(N(C)C(=S)Oc2ccc3c(c2)CCCC3)n1 | 18.8 µM (active) | 
13 | CCOc1ccc(N=Nc2ccc(/C=C/c3ccc(N=Nc4ccc(OCC)cc4)cc3S(=O)(=O)O)c(S(=O)(=O)O)c2)cc1 | inactive | 
14 | COc1cc2nc(N3CCN(C(=O)C4COc5ccccc5O4)CC3)nc(N)c2cc1OC (stereo not given) | inactive | 
15 | COc1cc2nc(Cl)nc(N)c2cc1OC | inactive | 
16 | CCCCCCCN | inactive | 
17 | CCn1cc(C(=O)O)c(=O)c2cnc(N3CCNCC3)nc21 | inactive | 
18 | CC1=CCCC(C)(C)C12CCC(C)O2 (stereo not given) | inactive | 
19 | NCC(=O)O |  | 9.41% [at 18.9 µM] (inactive)
20 | CCNc1cc(O)ccc1C | inactive | 

Row | Compound | Potency | activity change, negative = inhibition
21 | CCOCC(O)COc1ccc(NC(=O)CC[S+](C)C)cc1 (stereo not given) | inactive | 
22 | NCc1ccccc1Sc1ccccc1CO | inactive | 
23 | CCOC(=O)C(=O)CCc1ccccc1 | inactive | 
24 | C/C(=C(\CCOP(=O)(O)O)SC(=O)c1ccccc1)N(C=O)Cc1cnc(C)nc1N |  | 5.03% [at 8.39 µM] (inactive)
25 | CCN(CC)c1ccc(C(=C2C=CC(=[N+](CC)CC)C=C2)c2cc(S(=O)(=O)O)ccc2S(=O)(=O)[O-])cc1 | inactive | 
26 | O=C(O)C(S)C(S)C(=O)O (stereo not given) | inactive | 
27 | CC(C)(CO)[N+](=O)[O-] | inactive | 
28 | O=C(NCC1CN(c2ccc(N3CCOCC3=O)cc2)C(=O)O1)c1ccc(Cl)s1 (stereo not given) | inactive | 
29 | CC(C)CC(=O)C1C(=O)c2ccccc2C1=O | inactive | 
30 | CCCCC(CC)COC(=O)CCCCCCCCC(=O)OCC(CC)CCCC (stereo not given) | inactive | 
31 | Nc1ccc(S(=O)(=O)Nc2ccccc2)cc1 | inactive | 
32 | CC(CSC(=O)c1ccccc1)C(=O)N1C[C@@H](Sc2ccccc2)C[C@H]1C(=O)O (stereo not given in full) |  | 1.77% [at 18.9 µM] (inactive)
33 | COC(C)(C)CCO | inactive | 
34 | OCCNCc1ccccc1 | inactive | 
35 | OCCN1CCN(CCCN2c3ccccc3C=Cc3ccccc32)CC1 | inactive | 
36 | CCC(Cl)CCC(Cl)C(Cl)CC(Cl)C(Cl)C(Cl)CCl (stereo not given) | inactive | 
37 | Cc1oc2c(NC(=O)c3c(Cl)cccc3Cl)cccc2c1C(C)(C)O | 24.3 µM (active) | 
38 | Nc1cc(C(=O)O)c(O)c(S(=O)(=O)O)c1 | inactive | 
39 | CCCCC | inactive | 
40 | CC(=O)c1ccc2c(c1)N(CCCN(C)C)c1ccccc1S2 | inactive | 
